The source of these data is PubChem BioAssay (NCATS).

Records with an inconclusive call do not appear. Entries that show only a call come without a potency. The source made the active and inactive calls. Unless noted, the call rests on the fitted dose curve; in most records, active means well fitted activation curve with a large enough effect; inconclusive means small, poorly fitted or top-dose-only effect; inactive means no such curve, though single readings can be large or run the other way.

Sequence of Arylsulfatase A (Homo sapiens) (P15289 whole entry, looked up): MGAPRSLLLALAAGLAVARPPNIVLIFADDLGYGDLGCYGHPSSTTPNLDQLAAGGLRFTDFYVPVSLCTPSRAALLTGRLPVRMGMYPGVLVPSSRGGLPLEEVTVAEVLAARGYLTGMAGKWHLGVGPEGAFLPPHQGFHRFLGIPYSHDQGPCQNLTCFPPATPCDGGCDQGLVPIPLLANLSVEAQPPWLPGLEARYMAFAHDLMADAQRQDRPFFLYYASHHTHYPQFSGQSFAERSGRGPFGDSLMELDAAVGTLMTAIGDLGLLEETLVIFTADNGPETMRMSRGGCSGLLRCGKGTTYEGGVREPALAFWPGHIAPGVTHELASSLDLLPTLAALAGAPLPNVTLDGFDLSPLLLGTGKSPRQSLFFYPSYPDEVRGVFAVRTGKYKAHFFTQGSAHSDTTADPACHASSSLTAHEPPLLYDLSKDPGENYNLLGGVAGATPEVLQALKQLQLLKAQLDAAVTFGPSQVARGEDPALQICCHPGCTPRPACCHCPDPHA

One assay has as its target Arylsulfatase A (Homo sapiens) (UniProt P15289). As to the kind of experiment: qHTS screen for enhancers of Arylsulfatase A (ASA1): LOPAC Validation Assay (AID 720538). Further: potency means the concentration at half of the fitted maximal effect. As to conditions: ASA enzyme activity, LOPAC qHTS enhancer assay; series mostly up to 57.5 µM. The essentials:
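Read-out: fluorescence at Ex=525/Em=598 nm after 1N NaOH final stop. Patient fibroblasts carrying ASA-I179S had 48h compound exposure, then 14h room-temperature pNCS hydrolysis (0.5mM final) in lysis buffer. Signal increase = enhanced activity.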
In general terms: In qHTS, concentration-response curves come from the screen itself.
Turning to `CN1CCC[C@H]1c1cccnc1`, the Potency result was “inactive”.

For the molecule `C[C@]12C=CC(=O)C=C1CC[C@@H]1C2=CC[C@]2(C)[C@@H](C(=O)CN3CCN(c4cc(N5CCCC5)nc(N5CCCC5)n4)CC3)CC[C@@H]12`, the Potency entry was “inactive”.

Regarding `O=C(O)CC1CC(c2ccccc2)=NO1` (centres undefined), the Potency result was “inactive”.

`N.N.N.N.N.N.N.N.N.N.N.N.N.N.O.O.[Ru+4].[Ru+5].[Ru+5]`: the Potency is 12 µM (active).

Tested on in the next assay: not listed separately
Nature of the assay: qHTS for Inhibitors of the Functional Ribonucleoprotein Complex (vRNP) of Lassa (LASV) Arenavirus: LASV Primary Screen - GLuc reporter signal (AID 1347082; calls by dose curve; tested in HEK293 reporter line; further: nearly all actives have a fitted effect of over 60% in size). To be noted: LASV minigenome vRNP, Gaussia luciferase reporter; series mostly up to 57.5 µM.
For `O=c1[nH]c2cc(C(F)(F)F)ccc2n1-c1cc(C(F)(F)F)ccc1O`, the Potency result is “inactive”.

In the case of `Nc1ccc(N2C(=O)c3ccccc3C2=O)c(Cl)c1`, the Potency entry was “inactive”.

For the molecule `Cn1c(=O)[nH]c2ncn(C)c2c1=O`, the Potency result was “inactive”.

As for `CCN(CC)CCOC(=O)c1cc(Cl)c(N)cc1OC`, the Potency entry was “inactive”.

On to `N#C/C(=C\c1ccc(O)c(O)c1)C(=O)NCCCc1ccccc1`, for which the Potency result was “inactive”.

For `C#CC(N)CCC(=O)O` (centres undefined), the Potency result is “inactive”.

Regarding `Fc1cccc(/C=N/N=C/c2cccc(F)c2)c1`, the Potency entry is “inactive”.

With `N.N.O=C(O)C1(C(=O)O)CCC1.[Pt]`, the Potency result is “inactive”.

As to `CN1CCC[C@H]1c1cccnc1`, the Potency entry is “inactive”.

In the case of `c1ccc2c(c1)CC(N1CCN(c3cccc4c3OCCO4)CC1)C2`, the Potency entry is “inactive”.

Turning to `O=C(O)C1CCNCC1`, the Potency entry is “inactive”.

For the molecule `CCn1c(=O)[nH]c2cc(Cl)c(Cl)cc21`, the Potency entry was “inactive”.

As for `CN1CCc2cccc3c2C1Cc1ccc(O)c(O)c1-3` (centres undefined), the Potency entry was “inactive”.

On to `N[C@H](C(=O)O)[C@H](O)C(=O)O`, for which the Potency entry was “inactive”.

With `CN[C@H](CC(C)C)C(=O)N[C@H]1C(=O)N[C@@H](CC(N)=O)C(=O)N[C@@H]2C(=O)N[C@H]3C(=O)N[C@H](C(=O)N[C@H](C(=O)O)c4cc(O)cc(O)c4-c4cc3ccc4O)[C@H](O)c3ccc(c(Cl)c3)Oc3cc2cc(c3O[C@@H]2O[C@H](CO)[C@@H](O)[C@H](O)[C@@H]2O[C@H]2C[C@](C)(N)[C@H](O)[C@H](C)O2)Oc2ccc(cc2Cl)[C@H]1O`, the Potency entry is “inactive”.

On to `COc1ccc2c(c1)c(CC(=O)O)c(C)n2Cc1ccc(Cl)cc1`, for which the Potency entry was “inactive”.

For the molecule `CCSC(=N)N`, the Potency result was “inactive”.

In the case of `N#CC(C#N)=C(N)/C(C#N)=C/c1ccc(O)cc1`, the Potency result is “inactive”.

Consider `C[C@]12C=CC(=O)C=C1CC[C@@H]1C2=CC[C@]2(C)[C@@H](C(=O)CN3CCN(c4cc(N5CCCC5)nc(N5CCCC5)n4)CC3)CC[C@@H]12`, for which the Potency entry is “inactive”.

Take `COc1cc2c(CCNC(C)=O)c[nH]c2cc1Cl`: the Potency result was “inactive”.

Turning to `CN[C@H](CC(=O)O)C(=O)O`, the Potency entry was “inactive”.

On to `CNc1cc(NS(=O)(=O)c2ccc(N)cc2)nc(NC)n1`, for which the Potency result is “inactive”.

Take `CC(C)NC[C@H](O)COc1ccc(CC(N)=O)cc1`: the Potency entry was “inactive”.

In the case of `Ic1ccc(N2CCN(Cc3c[nH]c4ncccc34)CC2)cc1`, the Potency result was “inactive”.

As to `O=C(O)CC1CC(c2ccccc2)=NO1` (centres undefined), the Potency result was “inactive”.

Take `CC[C@H](NC(=O)c1c(C)c(-c2ccccc2)nc2ccccc12)c1ccccc1`: the Potency result is “inactive”.

Regarding `N=C(N)SCCc1cnc[nH]1`, the Potency entry is “inactive”.

Turning to `O=[N+]([O-])c1ccc(CSc2ncnc3c2ncn3[C@@H]2O[C@H](CO)[C@@H](O)[C@H]2O)cc1`, the Potency entry is “inactive”.

In the case of `Nc1ncnc2c1nc(Sc1ccc(Cl)cc1)n2[C@H]1OC2COP(=O)(O)O[C@@H]2C1O` (some centres undefined), the Potency entry was “inactive”.

With `COc1ccccc1N1CCN(CCN(C(=O)c2ccc(F)cc2)c2ccccn2)CC1`, the Potency result was “inactive”.

With `C=CC[C@H](N)C(=O)O`, the Potency result was “inactive”.

For the molecule `NOCC(=O)O`, the Potency result was “inactive”.

With `Nc1c(S(=O)(=O)O)cc(Nc2ccc(Nc3nc(Cl)nc(Nc4ccc(S(=O)(=O)O)cc4)n3)c(S(=O)(=O)O)c2)c2c1C(=O)c1ccccc1C2=O`, the Potency entry was “inactive”.

For `O=C(c1ccc2c(c1)OCCO2)N1CCCCC1`, the Potency result is “inactive”.

In the case of `CSC(=N)N`, the Potency entry is “inactive”.

Turning to `Nc1ncnc2c1ncn2[C@@H]1O[C@H](COP(=O)(O)CP(=O)(O)OP(=O)(O)O)[C@@H](O)[C@H]1O`, the Potency result is “inactive”.

For the molecule `N#C/C(=C\c1ccc(O)c(O)c1)C(=O)Nc1ccccc1`, the Potency entry is “inactive”.

As for `NCCSSCCN`, the Potency result is “inactive”.

Consider `N.N.N.N.N.N.N.N.N.N.N.N.N.N.O.O.[Ru+4].[Ru+5].[Ru+5]`, for which the Potency entry is “inactive”.

As for `O=C(c1cc(O)c(O)c([N+](=O)[O-])c1)c1ccccc1F`, the Potency entry is “inactive”.

Tested on in another assay: not listed separately
As to the kind of experiment: qHTS for Inhibitors of the Functional Ribonucleoprotein Complex (vRNP) of Lassa (LASV) Arenavirus: Viability assay - alamar blue signal for LASV Primary Screen (AID 1347083; calls by dose curve; tested in HEK293 reporter line; further: nearly all actives have a fitted effect of over 80% in size). As to conditions: cell viability, alamar blue fluorescence (LASV minigenome counter-screen); series mostly up to 57.5 µM.
`O=c1[nH]c2cc(C(F)(F)F)ccc2n1-c1cc(C(F)(F)F)ccc1O`: the Potency result was “inactive”.

As to `Nc1ccc(N2C(=O)c3ccccc3C2=O)c(Cl)c1`, the Potency entry is “inactive”.

On to `Cn1c(=O)[nH]c2ncn(C)c2c1=O`, for which the Potency entry is “inactive”.

For the molecule `CCN(CC)CCOC(=O)c1cc(Cl)c(N)cc1OC`, the Potency entry was “inactive”.

On to `N#C/C(=C\c1ccc(O)c(O)c1)C(=O)NCCCc1ccccc1`, for which the Potency entry is “inactive”.

With `C#CC(N)CCC(=O)O` (centres undefined), the Potency result is “inactive”.

Turning to `Fc1cccc(/C=N/N=C/c2cccc(F)c2)c1`, the Potency result was “inactive”.

For the molecule `N.N.O=C(O)C1(C(=O)O)CCC1.[Pt]`, the Potency result was “inactive”.

For the molecule `CN1CCC[C@H]1c1cccnc1`, the Potency result was “inactive”.

Take `c1ccc2c(c1)CC(N1CCN(c3cccc4c3OCCO4)CC1)C2`: the Potency entry is “inactive”.

On to `O=C(O)C1CCNCC1`, for which the Potency result is “inactive”.

With `CCn1c(=O)[nH]c2cc(Cl)c(Cl)cc21`, the Potency entry was “inactive”.

`CN1CCc2cccc3c2C1Cc1ccc(O)c(O)c1-3` (centres undefined): the Potency result was “inactive”.

On to `N[C@H](C(=O)O)[C@H](O)C(=O)O`, for which the Potency entry is “inactive”.

With `CN[C@H](CC(C)C)C(=O)N[C@H]1C(=O)N[C@@H](CC(N)=O)C(=O)N[C@@H]2C(=O)N[C@H]3C(=O)N[C@H](C(=O)N[C@H](C(=O)O)c4cc(O)cc(O)c4-c4cc3ccc4O)[C@H](O)c3ccc(c(Cl)c3)Oc3cc2cc(c3O[C@@H]2O[C@H](CO)[C@@H](O)[C@H](O)[C@@H]2O[C@H]2C[C@](C)(N)[C@H](O)[C@H](C)O2)Oc2ccc(cc2Cl)[C@H]1O`, the Potency result was “inactive”.

In the case of `COc1ccc2c(c1)c(CC(=O)O)c(C)n2Cc1ccc(Cl)cc1`, the Potency result was “inactive”.

Turning to `CCSC(=N)N`, the Potency result was “inactive”.

Take `N#CC(C#N)=C(N)/C(C#N)=C/c1ccc(O)cc1`: the Potency result is “inactive”.

As for `C[C@]12C=CC(=O)C=C1CC[C@@H]1C2=CC[C@]2(C)[C@@H](C(=O)CN3CCN(c4cc(N5CCCC5)nc(N5CCCC5)n4)CC3)CC[C@@H]12`, the Potency entry is “inactive”.

Consider `COc1cc2c(CCNC(C)=O)c[nH]c2cc1Cl`, for which the Potency entry was “inactive”.

On to `CN[C@H](CC(=O)O)C(=O)O`, for which the Potency entry is “inactive”.

As to `CNc1cc(NS(=O)(=O)c2ccc(N)cc2)nc(NC)n1`, the Potency entry is “inactive”.

Turning to `CC(C)NC[C@H](O)COc1ccc(CC(N)=O)cc1`, the Potency result is “inactive”.

Regarding `Ic1ccc(N2CCN(Cc3c[nH]c4ncccc34)CC2)cc1`, the Potency entry was “inactive”.

As to `O=C(O)CC1CC(c2ccccc2)=NO1` (centres undefined), the Potency result was “inactive”.

On to `CC[C@H](NC(=O)c1c(C)c(-c2ccccc2)nc2ccccc12)c1ccccc1`, for which the Potency entry is “inactive”.

For the molecule `N=C(N)SCCc1cnc[nH]1`, the Potency entry was “inactive”.

Consider `O=[N+]([O-])c1ccc(CSc2ncnc3c2ncn3[C@@H]2O[C@H](CO)[C@@H](O)[C@H]2O)cc1`, for which the Potency result was “inactive”.

As for `Nc1ncnc2c1nc(Sc1ccc(Cl)cc1)n2[C@H]1OC2COP(=O)(O)O[C@@H]2C1O` (some centres undefined), the Potency result was “inactive”.

With `COc1ccccc1N1CCN(CCN(C(=O)c2ccc(F)cc2)c2ccccn2)CC1`, the Potency entry is “inactive”.

Take `C=CC[C@H](N)C(=O)O`: the Potency result is “inactive”.

Take `NOCC(=O)O`: the Potency entry was “inactive”.

As for `Nc1c(S(=O)(=O)O)cc(Nc2ccc(Nc3nc(Cl)nc(Nc4ccc(S(=O)(=O)O)cc4)n3)c(S(=O)(=O)O)c2)c2c1C(=O)c1ccccc1C2=O`, the Potency result is “inactive”.

As to `O=C(c1ccc2c(c1)OCCO2)N1CCCCC1`, the Potency entry is “inactive”.

`CSC(=N)N`: the Potency result is “inactive”.

On to `Nc1ncnc2c1ncn2[C@@H]1O[C@H](COP(=O)(O)CP(=O)(O)OP(=O)(O)O)[C@@H](O)[C@H]1O`, for which the Potency entry was “inactive”.

As for `N#C/C(=C\c1ccc(O)c(O)c1)C(=O)Nc1ccccc1`, the Potency entry was “inactive”.

In the case of `NCCSSCCN`, the Potency entry was “inactive”.

As for `N.N.N.N.N.N.N.N.N.N.N.N.N.N.O.O.[Ru+4].[Ru+5].[Ru+5]`, the Potency entry was “inactive”.

Turning to `O=C(c1cc(O)c(O)c([N+](=O)[O-])c1)c1ccccc1F`, the Potency result was “inactive”.
